We go through ten molecules from PubChem BioAssay (NCI).

SMILES strings stand for the structures. About 79,000 compounds went through this panel and 15% of them were active in at least one assay; those are over-represented in the sample as a whole. Unmarked numbers belong to inactive results. Active and inactive are the calls of the source. No stated cut-off is given here; in the data, active means growth inhibition above about 70%; inactive means the rest.

Assay [1] can be described thus: NCI Yeast Anticancer Drug Screen. Data for the rad50 strain (AID 155).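 Further: 0% = growth of vehicle-only cultures of the same strain.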 The conditions noted are these: S. cerevisiae rad50 strain growth inhibition, hits give high values. In short, it runs like this: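 Compounds were tested on a yeast strain with an engineered DNA damage repair alteration; the reported value is growth inhibition normalised to vehicle treatment.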

The nature of assay [2]: NCI Yeast Anticancer Drug Screen. Data for the mec2-1 strain (AID 157). The following applies: S. cerevisiae mec2-1 strain, hits give high values. In short, it runs like this:
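Each compound was tested on mec2-1 yeast, a strain altered in DNA damage repair or cell cycle control. Growth inhibition is reported relative to vehicle.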

The nature of assay [3]: NCI Yeast Anticancer Drug Screen. Data for the sgs1 mgt1 strain (AID 161).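 Further: 0% = growth of cultures given vehicle only.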 The following applies: S. cerevisiae sgs1 mgt1 strain, hits give high values. In short, it runs like this: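 Read-out: growth inhibition vs vehicle controls. Cells: mutant yeast strain deficient in DNA damage repair.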
Assay [4] is described as follows: NCI Yeast Anticancer Drug Screen. Data for the cln2 rad14 strain (AID 165).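 Further: 0% = growth equal to vehicle treated cultures.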 The following applies: S. cerevisiae cln2 rad14 strain, hits give high values. The gist of the method:
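Test compounds were added to cln2 rad14 yeast cultures; inhibition of growth was then determined by comparison with vehicle treatment.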

Assay [5] in a line: NCI Yeast Anticancer Drug Screen. Data for the bub3 strain (AID 167). The following applies: S. cerevisiae bub3 mutant strain, hits give high values. In short, it runs like this:
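Growth of a checkpoint-deficient yeast mutant is measured after compound exposure. Values represent inhibition relative to vehicle.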

Assay [6] in a line: NCI Yeast Anticancer Drug Screen. Data for the mlh1 rad18 strain (AID 175). The conditions noted are these: S. cerevisiae mlh1 rad18 strain growth inhibition, hits give high values. The gist of the method:
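Inhibition values reflect reduced growth of mutant yeast versus vehicle-treated controls following compound exposure; the mutations affect DNA damage repair.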

Setting [7] is: at 5.0 µM (retest, dose inferred, filed as 0.5).
The mark [8] stands for this setting: at 50.0 µM (retest, dose inferred, filed as 5.0).

For the molecule `CC1=CC(=O)C=C(Br)C1=O`, the growth inhibition is 18% in assay [1] (setting [7]); 99% (active) in assay [1] (setting [8]); 98.8% (active) in assay [1] (at 50.0 µM); 12% in assay [2] (setting [7]); 99% (active) in assay [2] (setting [8]); 99.5% (active) in assay [2] (at 50.0 µM). Also, the growth inhibition was 6% in assay [3] (setting [7]); 95% (active) in assay [3] (setting [8]); 99.3% (active) in assay [3] (at 50.0 µM); 2% in assay [4] (setting [7]); 41% in assay [4] (setting [8]); 87.7% (active) in assay [4] (at 50.0 µM). In addition, the growth inhibition in assay [5] (setting [7]) was 11%; in assay [5] (setting [8]), 99% (active); in assay [5] (at 50.0 µM), 99.2% (active); in assay [6] (setting [7]), 13%; in assay [6] (setting [8]), 99% (active); in assay [6] (at 50.0 µM) it was 99.2% (active).

As for `O=C(O/N=C(/Cc1ccccc1)c1ccccc1)c1ccccc1`, the growth inhibition was -15% in assay [1] (setting [7]); 63% in assay [1] (setting [8]); 90.3% (active) in assay [1] (at 50.0 µM); -10% in assay [2] (setting [7]); 72% (active) in assay [2] (setting [8]); 28.1% in assay [2] (at 50.0 µM). Also, the growth inhibition in assay [3] (setting [7]) is -1%; in assay [3] (setting [8]), 76% (active); in assay [3] (at 50.0 µM) it was 88.8% (active); in assay [4] (setting [7]), -6%; in assay [4] (setting [8]) it was 92% (active); in assay [4] (at 50.0 µM), 43.6%. For the same molecule, the growth inhibition is -17% in assay [5] (setting [7]); 66% in assay [5] (setting [8]); 18.4% in assay [5] (at 50.0 µM); 3% in assay [6] (setting [7]); 87% (active) in assay [6] (setting [8]); 93.2% (active) in assay [6] (at 50.0 µM).

On to `CCOC(=O)[C@@H](F)[C@H](Br)C(=O)OCC`, for which the growth inhibition was 86% (active) in assay [1] (setting [7]); 99% (active) in assay [1] (setting [8]); 89.2% (active) in assay [1] (at 50.0 µM); 58% in assay [2] (setting [7]); 100% (active) in assay [2] (setting [8]); 93.2% (active) in assay [2] (at 50.0 µM). In addition, the growth inhibition in assay [3] (setting [7]) was 75% (active); in assay [3] (setting [8]) it was 100% (active); in assay [3] (at 50.0 µM) it was 88.4% (active); in assay [4] (setting [7]) it was 55%; in assay [4] (setting [8]) it was 100% (active); in assay [4] (at 50.0 µM), 89.2% (active). The growth inhibition was 88% (active) in assay [5] (setting [7]); 100% (active) in assay [5] (setting [8]); 84.7% (active) in assay [5] (at 50.0 µM); 80% (active) in assay [6] (setting [7]); 99% (active) in assay [6] (setting [8]); 93.2% (active) in assay [6] (at 50.0 µM).

As to `Cc1cc(C)[nH]c(=S)n1.[Pt]`, the growth inhibition in assay [1] (setting [7]) was -1%; in assay [1] (setting [8]), -9%; in assay [1] (at 50.0 µM) it was 8.7%; in assay [2] (setting [7]), 0%; in assay [2] (setting [8]) it was -3%; in assay [2] (at 50.0 µM), 35.2%. The growth inhibition in assay [3] (setting [7]) is -2%; in assay [3] (setting [8]), -5%; in assay [3] (at 50.0 µM) it was 12.2%; in assay [4] (setting [7]), 2%; in assay [4] (setting [8]), 7%; in assay [4] (at 50.0 µM), 81.3% (active). For the same molecule, the growth inhibition in assay [5] (setting [7]) was 2%; in assay [5] (setting [8]), -2%; in assay [5] (at 50.0 µM), 21.9%; in assay [6] (setting [7]), -2%; in assay [6] (setting [8]), -7%; in assay [6] (at 50.0 µM) it was 0.5%.

For the molecule `CCOC(=O)C(/C=N\C(=S)Nc1ccc(Cl)c(Cl)c1)=C(/O)c1ccccc1`, the growth inhibition is 2% in assay [1] (setting [7]); 58% in assay [1] (setting [8]); 83.3% (active) in assay [1] (at 50.0 µM); -3% in assay [2] (setting [7]); 45% in assay [2] (setting [8]); 69% in assay [2] (at 50.0 µM). For the same molecule, the growth inhibition was 11% in assay [3] (setting [7]); 38% in assay [3] (setting [8]); 75.5% (active) in assay [3] (at 50.0 µM); -8% in assay [4] (setting [7]); 45% in assay [4] (setting [8]); 78.6% (active) in assay [4] (at 50.0 µM). Further, the growth inhibition in assay [5] (setting [7]) is 12%; in assay [5] (setting [8]) it was 35%; in assay [5] (at 50.0 µM), 78.4% (active); in assay [6] (setting [7]) it was -9%; in assay [6] (setting [8]), 49%; in assay [6] (at 50.0 µM) it was 81.2% (active).

Regarding `CC(=O)Nc1ccc(C(=O)NN2C(=O)C(Cl)C2c2cc(Br)cc(Br)c2O)cc1` (stereo not given), the growth inhibition in assay [1] (setting [7]) is 20%; in assay [1] (setting [8]), -5%; in assay [1] (at 50.0 µM), -18%; in assay [2] (setting [7]) it was -6%; in assay [2] (setting [8]), 5%; in assay [2] (at 50.0 µM), -25.1%. The growth inhibition is -1% in assay [3] (setting [7]); -7% in assay [3] (setting [8]); -23.4% in assay [3] (at 50.0 µM); 0% in assay [4] (setting [7]); 12% in assay [4] (setting [8]); 2% in assay [4] (at 50.0 µM). Moreover, the growth inhibition in assay [5] (setting [7]) was -17%; in assay [5] (setting [8]), -11%; in assay [5] (at 50.0 µM), 0.85%; in assay [6] (setting [7]) it was 7%; in assay [6] (setting [8]), 26%; in assay [6] (at 50.0 µM), -35%.

Consider `Nc1nc(-c2ccccc2)nc(Cl)c1I`, for which the growth inhibition is 0% in assay [1] (setting [7]); 17% in assay [1] (setting [8]); 74.7% (active) in assay [1] (at 50.0 µM); -3% in assay [2] (setting [7]); 24% in assay [2] (setting [8]); 28.9% in assay [2] (at 50.0 µM). Also, the growth inhibition was 3% in assay [3] (setting [7]); 43% in assay [3] (setting [8]); 78% (active) in assay [3] (at 50.0 µM); 3% in assay [4] (setting [7]); 21% in assay [4] (setting [8]); 15.6% in assay [4] (at 50.0 µM). The growth inhibition in assay [5] (setting [7]) is -10%; in assay [5] (setting [8]), 16%; in assay [5] (at 50.0 µM) it was -5.25%; in assay [6] (setting [7]) it was -4%; in assay [6] (setting [8]) it was 21%; in assay [6] (at 50.0 µM), 81.4% (active).

For the molecule `CC(C)(Br)C(Br)C(=O)C(Br)C(C)(C)Br` (stereo not given), the growth inhibition in assay [1] (setting [7]) is -1%; in assay [1] (setting [8]), 8%; in assay [1] (at 50.0 µM) it was 52.2%; in assay [2] (setting [7]), -2%; in assay [2] (setting [8]) it was 26%; in assay [2] (at 50.0 µM), 48.6%. Further, the growth inhibition in assay [3] (setting [7]) is -4%; in assay [3] (setting [8]) it was 31%; in assay [3] (at 50.0 µM) it was 63.6%; in assay [4] (setting [7]) it was -2%; in assay [4] (setting [8]), 15%; in assay [4] (at 50.0 µM), -7.9%. In addition, the growth inhibition is -2% in assay [5] (setting [7]); 40% in assay [5] (setting [8]); 19.6% in assay [5] (at 50.0 µM); -1% in assay [6] (setting [7]); 31% in assay [6] (setting [8]); 69% in assay [6] (at 50.0 µM).

As for `Cc1c(CNc2ccc(Cl)c(Cl)c2Cl)cnc2nc(N)nc(N)c12`, the growth inhibition in assay [1] (setting [7]) is 40%; in assay [1] (setting [8]) it was 86% (active); in assay [1] (at 50.0 µM), 78.5% (active); in assay [2] (setting [7]) it was 27%; in assay [2] (setting [8]), 53%; in assay [2] (at 50.0 µM), 44.5%. For the same molecule, the growth inhibition is 19% in assay [3] (setting [7]); 52% in assay [3] (setting [8]); 64.5% in assay [3] (at 50.0 µM); 34% in assay [4] (setting [7]); 60% in assay [4] (setting [8]); 43.4% in assay [4] (at 50.0 µM). Moreover, the growth inhibition in assay [5] (setting [7]) is 28%; in assay [5] (setting [8]) it was 46%; in assay [5] (at 50.0 µM), 51.5%; in assay [6] (setting [7]), 30%; in assay [6] (setting [8]), 56%; in assay [6] (at 50.0 µM), -36.1%.

Regarding `CCOC(=O)c1[nH]cc(C)c1-c1ccc2c(-c3ccccc3)nc3ccccc3n12`, the growth inhibition is 5% in assay [1] (setting [7]); 65% in assay [1] (setting [8]); 44.8% in assay [1] (at 50.0 µM); 7% in assay [2] (setting [7]); 61% in assay [2] (setting [8]); 64.2% in assay [2] (at 50.0 µM). In addition, the growth inhibition in assay [3] (setting [7]) was 3%; in assay [3] (setting [8]) it was 70% (active); in assay [3] (at 50.0 µM), 60.4%; in assay [4] (setting [7]), 12%; in assay [4] (setting [8]) it was 81% (active); in assay [4] (at 50.0 µM), 38.8%. Besides, the growth inhibition was 9% in assay [5] (setting [7]); 79% (active) in assay [5] (setting [8]); 40.6% in assay [5] (at 50.0 µM); 12% in assay [6] (setting [7]); 73% (active) in assay [6] (setting [8]); 69% in assay [6] (at 50.0 µM).
